High-throughput results (PubChem)
Only some compounds are listed: those with a hit (about 7.4% of all), similar ones and a draw of the others.
hNpr1 antagonist = blocks ANP-stimulated signaling of human Npr1 receptor | P16066 | Potency, µM (titrated, usually from 46.3 µM), most hits filed as inhibitors | HEK293 hNpr1 GloSensor cGMP, ANP-stimulated luminescence | AID 1347048 | 76,000 tested, 1.6% active; calls by dose curve; further: nearly all actives have a fitted effect of over 60% in size
Target sequence (P16066 whole entry, looked up): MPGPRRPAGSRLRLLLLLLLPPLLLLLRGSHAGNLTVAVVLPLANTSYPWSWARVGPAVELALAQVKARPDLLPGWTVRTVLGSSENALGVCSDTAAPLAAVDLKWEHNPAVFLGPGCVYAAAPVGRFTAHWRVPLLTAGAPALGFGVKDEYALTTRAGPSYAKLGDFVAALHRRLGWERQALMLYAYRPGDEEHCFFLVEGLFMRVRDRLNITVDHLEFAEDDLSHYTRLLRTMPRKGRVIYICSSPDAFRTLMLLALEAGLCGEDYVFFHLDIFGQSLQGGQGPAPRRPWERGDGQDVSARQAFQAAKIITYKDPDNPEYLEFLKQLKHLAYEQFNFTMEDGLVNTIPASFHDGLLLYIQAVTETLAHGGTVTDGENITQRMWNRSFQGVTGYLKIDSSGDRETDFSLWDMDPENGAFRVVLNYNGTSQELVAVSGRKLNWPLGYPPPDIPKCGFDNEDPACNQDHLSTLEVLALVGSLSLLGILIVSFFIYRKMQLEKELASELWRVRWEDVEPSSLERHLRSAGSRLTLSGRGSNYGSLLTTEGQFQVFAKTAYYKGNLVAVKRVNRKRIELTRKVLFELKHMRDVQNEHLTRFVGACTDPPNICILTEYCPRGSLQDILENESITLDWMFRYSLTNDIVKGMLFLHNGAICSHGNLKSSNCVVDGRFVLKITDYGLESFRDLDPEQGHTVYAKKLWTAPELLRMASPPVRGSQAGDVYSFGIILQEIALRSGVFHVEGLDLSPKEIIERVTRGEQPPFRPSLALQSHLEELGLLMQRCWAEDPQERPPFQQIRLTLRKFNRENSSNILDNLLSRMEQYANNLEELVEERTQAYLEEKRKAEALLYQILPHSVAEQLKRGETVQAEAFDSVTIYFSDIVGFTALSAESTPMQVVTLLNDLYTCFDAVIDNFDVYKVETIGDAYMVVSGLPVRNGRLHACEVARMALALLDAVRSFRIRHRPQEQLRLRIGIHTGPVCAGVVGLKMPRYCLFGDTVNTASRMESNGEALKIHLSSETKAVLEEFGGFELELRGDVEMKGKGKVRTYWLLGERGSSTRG
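HEK293 cells stably expressing human Npr1 and cGMP GloSensor pGS-40F, loaded 2 h with 2% GloSensor reagent, given compound 30 min at room temperature. Luminescence read before and 20 min after 0.1 nM hNppA.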
SNCA expr inhib = reduces expression of the alpha-synuclein gene; HEK-293 SNCA-luciferase knock-in, luminescence, 24 h; Potency, µM (highest dose often 57.2 µM), usual class: inhibitors; 140,000 tested, 0.17% active; AID 1671194; further: nearly all actives have a fitted effect of over 45% in size
SNCA viab count = counter-screen for SNCA expression inhibitors: cell viability | HEK-293-SNCA-luc viability, GF-AFC fluorescence, 24 h | Potency, µM (highest dose often 57.1 µM), hits mostly cytotoxic | 150,000 tested, 0.12% active; further: nearly all actives have a fitted effect of over 30% in size
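HEK-293-SNCA-luc cells (1500/well) plated 24 h, then exposed 24 h to a dilution series; GF-AFC added 30 min at 37C, fluorescence 405/540 nm; normalised to medium-only and DMSO wells, Hill fit.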
HEK293 tox = cytotoxic compounds in HEK 293 cells. HEK 293 viability, ATP luminescence (CellTiter-Glo), 48-72 h. Potency, µM (series often up to 115 µM), actives largely listed as inhibitors. 94,000 tested, 6.6% active. AID 1345083; further: nearly all actives have a fitted effect of over 60% in size
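CellTiter-Glo luminescence (cellular ATP) was read after 48 or 72 hr of compound exposure at 37 degree Celsius. Cells were HEK 293 plated at 250 cells/well.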
FLuc inh = Photinus pyralis luciferase inhibition. AID 1347043. Potency, µM (highest dose often 115 µM), usual class: inhibitors. purified P. pyralis luciferase, luminescence, biochemical. 76,000 tested, 2.5% active; further: nearly all actives have a fitted effect of over 65% in size
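Luminescence read by CCD imaging after purified firefly luciferase (10nM final) was added to substrate buffer holding 10uM D-luciferin and 10uM ATP, pH 7.5, pre-dosed with compound.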
3T3 cytotox = NIH 3T3 cell cytotoxicity; NIH 3T3 viability, CellTiter-Glo ATP luminescence, 48-72 h; Potency, µM (highest dose often 96.7 µM), actives largely listed as inhibitors; 94,000 tested, 4.3% active; further: nearly all actives have a fitted effect of over 55% in size
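Cells were seeded at 400 per well, treated with pin-transferred compound, and kept 48 or 72 hr at 37 °C before CellTiter-Glo addition and luminescence imaging of cellular ATP.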
Hits are given with their value; - = inactive; ? = inconclusive; . = no result shown; ! = not confirmed by another sample; [ ] = remark or other dose. Unless noted, the call rests on the fitted dose curve; in most records, active means well fitted curve in the direction sought with a large enough effect; inconclusive means small, poorly fitted or top-dose-only effect, or another doubt; inactive means no such curve, though single readings can be large; an effect the other way counts as inactive or inconclusive.

SMILES	hNpr1 antagonist	SNCA expr inhib	SNCA viab count	HEK293 tox	FLuc inh	3T3 cytotox
Cc1cccc(-c2cccc(CN3CCC(N[S+](=O)([O-])c4cccc(C(F)(F)F)c4)CC3)c2)c1	.	?	-	?	.	11.2µM
CCOC(=O)C[C@@H]1C[C@@H](C(C)C)[C@H](CNS(=O)(=O)c2ccccc2)C=C1C	?	?	?	63µM	-	?
COc1ccc(OC)c(CN2CCCn3nc(C)c(-c4cnccc4C)c32)c1	-	-	-	?	-	89µM
COCCc1nncn1C1CCN(C(=O)c2cccc(OC(F)(F)F)c2)CC1	-	-	-	-	-	-
O=C(c1ccn[nH]1)N1CC=C(c2cnc3cnc(-c4ccccc4)cn23)CC1	-	-	-	-	-	22µM
CC1=C[C@@H](CNS(=O)(=O)c2ccccc2)[C@H](C(C)C)C[C@H]1CC(=O)NCCN(C)C	-	-	-	?	-	?
COc1cccc(CC(=O)N2C[C@@H](F)C[C@H]2C(=O)N2CCOCC2)c1	-	-	-	-	-	-
CNCC(=O)N1CCC2(CC1)CN(Cc1ccccc1)CC2CO (stereo not given)	-	-	?	-	-	-
O=C(Nc1ccc(Cl)cc1)c1nc2c(o1)CCN(Cc1cnc[nH]1)CC2	?	-	-	?	71µM	?
Cc1ccc(CN2CCc3nc(N4CCN(C)CC4)[nH]c(=O)c3CC2)cc1	-	-	-	-	-	-
Cc1ccccc1C(=O)N1CCCCC12Cc1ccccc1NC2=O (stereo not given)	-	-	-	112µM!	-	?
O=C1Nc2ccccc2CC12CCN2Cc1ccc(OC(F)(F)F)cc1 (stereo not given)	-	-	-	44.7µM	-	?
NC1CCN(C(=O)C2CCCN(c3nc(-c4ccccc4)nc4c3CCC4)C2)CC1 (stereo not given)	-	-	-	?	-	28µM
Cc1ccn2c(C(=O)N3CCn4nc(CCC(=O)NC(C)C)cc4C3)nnc2n1	-	-	-	-	-	-
CNC(=O)CCn1ncc2cc(OCc3ccccc3-c3ccc(F)cc3C)ccc21	-	?	-	?	-	50.1µM
CCC(CC)c1cc([C@H]2CN3CC[C@H]2C[C@@H]3CNC(=O)c2cc(OC)c(OC)c(OC)c2)nc(-c2ccncc2)n1	?	?	?	28.2µM	-	20µM
COc1cccc(-c2ccc(CN3CCCC3C(=O)NC3CCCC3)cc2)c1 (stereo not given)	.	-	-	?	.	?
O=C(NCCCN1CCN(c2ccc(F)cc2)CC1)C1COc2ccccc2C1 (stereo not given)	.	-	-	.	.	.
COc1cccc(CC(=O)Nc2ccc3c(c2)CN(Cc2cccc(OC)c2OC)C(=O)CO3)c1	-	-	-	?	-	-
CN(C)CCNC(=O)C[C@@H]1CCNC[C@@H]1Cc1cc(-c2ccc(C(C)(C)C)cc2)on1	-	-	-	32µM	-	40µM
COc1cccc(Nc2ncc3c(n2)C(C)(C(=O)Nc2ccc(OC)nc2)CC3)c1 (stereo not given)	-	-	-	89µM	-	?
COC(CNc1nc(-c2ccccn2)nc2c1c(C)nn2C)c1cccs1 (stereo not given)	-	-	-	31.6µM	-	25.1µM
COc1cccc(OCC(=O)c2ccc3c(c2)N(CCCC(=O)NCc2ccccc2)C(=O)CO3)c1	-	-	-	?	-	39.8µM
O=C(CN1C(=O)C(c2ccccc2)=NC12CCCCC2)NCc1ccccc1	-	-	-[12.5 µM]	45µM	-	?
CN(C)C[C@@H]1CN(Cc2ccncc2)C[C@H]1NC(=O)c1ccc(Cl)cc1	-	-	?	40µM	-	?
COc1ccc(-c2cc(C(=O)NCC(C)C)c3c(C4CCNC4)noc3n2)cc1 (stereo not given)	.	-	-	?	.	?
COc1ccc(Nc2ccnc(N3CCC(N[S+](=O)([O-])c4cccs4)CC3)n2)cc1	.	-	?	25µM	.	35µM
COc1cccc(-c2ccc(COc3ccc4c(cnn4CCC(=O)O)c3)cc2)c1F	-	-	-	?	?	-
Cc1noc2c(NCCN(C)C)cc(-c3ccc(Cl)cc3)nc12	-	?	-	45µM	-	25µM
Cc1ccc(CN2CCC3(CC2)Cc2ccccc2CNC3=O)cc1	.	-	-	?	.	?
